Data from PubChem BioAssay.
Calls of active or inactive are those of the source.

What was measured:
[1] = tested on: XIP peptide (Xip251-270) binding; assay: small-molecule binders of XIP peptide, primary screen, biochemical, small-molecule microarray, fluorescence 635/667 nm, 0.1 µg/mL protein (AID 1182); details: fluorescent protein binding, 635 nm, higher = more signal, called active from +8 up or from −8 down
XIP peptide (Xip251-270) = assay: small-molecule binders of XIP peptide, primary screen, biochemical, small-molecule microarray, fluorescence 635/667 nm, 0.5 µg/mL protein (AID 1183); details: small-molecule microarray binding, fluorescence 635 nm; higher = more signal
[2] = Plasmodium falciparum growth inhibition, primary screen, strain 3D7, DAPI fluorescence, 100 nL (AID 1184);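 note: parasites grown inside human red blood cells in medium with human serum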; details: P. falciparum 3D7 growth, 3 d, higher = more signal
[3] = target: Homeobox protein Hox-A13 (Mus musculus) (UniProt Q62424); assay: inhibitors of HoxA13-DNA binding, primary screen, biochemical, fluorescence polarization, labeled oligonucleotide (AID 1185); details: 15 min, higher = more signal, called active from +8 up or from −8 down
Homeobox protein Hox-A13 (Mus musculus), sequence (Q62424 whole entry, looked up): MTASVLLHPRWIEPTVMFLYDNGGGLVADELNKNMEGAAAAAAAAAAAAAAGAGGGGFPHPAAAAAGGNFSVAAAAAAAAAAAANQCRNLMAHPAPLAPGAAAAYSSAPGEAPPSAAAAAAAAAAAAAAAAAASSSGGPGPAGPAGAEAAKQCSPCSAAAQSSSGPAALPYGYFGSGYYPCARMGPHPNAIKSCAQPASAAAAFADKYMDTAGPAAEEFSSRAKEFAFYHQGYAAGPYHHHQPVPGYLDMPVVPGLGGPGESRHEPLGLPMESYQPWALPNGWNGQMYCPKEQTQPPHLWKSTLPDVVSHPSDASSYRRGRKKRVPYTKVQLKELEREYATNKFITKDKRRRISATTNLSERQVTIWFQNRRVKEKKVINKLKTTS

SMILES	composite z-score [1]	composite z-score (XIP peptide (Xip251-270))	z-score [2]	z-score [3]
O=C1CCCC=C1C(O)CCOC(c1ccccc1)(c1ccccc1)c1ccccc1 (stereo not given)	-0.0848 (inactive)	-0.364	-1.1	-4.61 (inactive)
CC(C)CON=C1C[C@@H](O)[C@@H](O)[C@@H]2[C@@H]3C(=O)N(C[C@@H]4CCCO4)C(=O)[C@@H]3CC[C@@H]12	-0.0867 (inactive)	0.205	0.192	-0.771 (inactive)
CC(C)CON=C1C[C@@H](O)[C@@H](O)[C@@H]2[C@@H]3C(=O)N(c4ccc(F)cc4F)C(=O)[C@@H]3CC[C@H]12	0.0163 (inactive)	0.37	0.0017	-0.224 (inactive)
Cc1cc2c(nc1C)CCCCN2CC(C)ON=C1[C@H]2CCn3c(=O)n(-c4ccccc4)c(=O)n3[C@H]2[C@H](O)[C@@H]2O[C@H]12 (stereo not given in full)	-0.239 (inactive)	0.7	-1.94	-4.23 (inactive)
CCOC(=O)CCN1C(=O)[C@H]2[C@H]3[C@H](O)[C@H](O)CC(=NNC(=O)OCc4ccccc4)[C@@H]3CC[C@H]2C1=O	0.0651 (inactive)	0.791	-0.597	0.897 (inactive)
CC(=O)OC[C@H]1OC(ON=CC[C@@H]2C=C[C@H](OC(C)=O)[C@@H](COC(C)=O)O2)[C@H](OC(C)=O)[C@@H](OC(C)=O)[C@@H]1OC(C)=O (stereo not given in full)	-0.476 (inactive)	0.0849	0.728	-2.22 (inactive)
Cn1c(=O)n2n(c1=O)[C@H]1[C@H](O)[C@@H]3O[C@@H]3C(=O)[C@H]1CC2	0.151 (inactive)	0.186	0.551	0.336 (inactive)
Cn1c(=O)n2n(c1=O)[C@H]1[C@H](O)[C@@H]3O[C@@H]3C(=NOCc3ccccc3)[C@H]1CC2	0.899 (inactive)	0.382	0.769	-2.35 (inactive)
CCCNC(=O)OC[C@H]1O[C@H](CCON=C(C)CCN2CCc3nc(CC)c(CC)cc3C2)C=C[C@@H]1Oc1ccc(OC)cc1	-0.339 (inactive)	0.27	-2.17	-5.98 (inactive)
O=C1[C@H]2[C@H]3[C@H](O)[C@H](O)CC(=NOC[C@@H](O)COCc4ccco4)[C@@H]3CC[C@H]2C(=O)N1C[C@@H]1CCCO1	0.0071 (inactive)	0.791	0.965	0.515 (inactive)
C[C@H]1CC[C@H]2C(=O)O[C@H](COc3ccc(C(C)(C)C)cc3)CN2[C@@H]1c1ccc(Br)cc1	1.71 (inactive)	0.567	-0.398	1.13 (inactive)
COC(=O)C=CCCc1coc(C=CCNC(=O)OC)n1	0.56 (inactive)	0.868	-0.92	-2.9 (inactive)
CC(CCC(=O)OC[C@H]1O[C@H](C#Cc2ccccc2)C=C[C@@H]1Oc1ccc(C)cc1)=NO[C@H](C)c1cn([C@H](CO)Cc2ccccc2)nn1	0.157 (inactive)	0.662	-0.563	-2.88 (inactive)
C[C@H](ON=C1[C@H]2CCn3c(=O)n(-c4ccccc4)c(=O)n3[C@H]2[C@H](O)[C@@H]2O[C@H]12)c1cn([C@H](CO)Cc2ccccc2)nn1	2.76 (inactive)	0.238	0.0242	-3.02 (inactive)
COC(=O)[C@H](C)NC(=O)CCC1CC(OC(=O)NCc2ccc3c(c2)OCO3)CC2(CCCC(COC(=O)NCCc3ccccc3OC)O2)O1 (stereo not given in full)	0.516 (inactive)	0.588	-0.143	-6.43 (inactive)
CO[C@@H]1COC(=O)CC=C[C@H](C)[C@H](OC)COC(=O)[C@H](C)NC(=O)CC=C[C@H]1C	-0.436 (inactive)	0.82	-0.382	0.189 (inactive)
O=C1[C@H]2[C@H]3[C@H](O)[C@H](O)CC(=NOCc4ccccc4)[C@H]3CC[C@H]2C(=O)N1Cc1ccc2c(c1)OCO2	-0.4 (inactive)	-0.267	-0.437	-3.74 (inactive)
CCOC(=O)[C@H](Cc1ccccc1)NC(=O)CCC1CC(OC(=O)NCc2cccc3ccccc23)CC2(CCCC(COC(=O)NCCC(C)C)O2)O1 (stereo not given in full)	0.646 (inactive)	0.027	0.0857	-5.99 (inactive)
COc1cccc([C@H]2Oc3ccc(OC)cc3C(=NO[C@H](C)c3cn([C@H](CO)Cc4ccccc4)nn3)[C@@H]2O)c1	-0.0592 (inactive)	0.733	0.24	-6.29 (inactive)
COc1ccc(O[C@@H]2[C@H](O)CO[C@@H]2C=Cc2ccccc2)cc1	0.196 (inactive)	0.592	-0.971	-0.162 (inactive)
